# tim23-1 inh: tim23-1 yeast growth inhibition. S. cerevisiae tim23-1 growth, BacTiter-Glo luminescence, 24 h. inhibition, % at 20 µM. actives 1.3% (n = 330,000);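 active means growth inhibition of the mutant yeast at or above 50%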;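 further: temperature-sensitive mutant grown at 25 °C; plate controls were DMSO-treated mutant yeast for no effect and medium wells lacking yeast for full effect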
# TIM10 inh: growth inhibitors of TIM10 yeast strain; S. cerevisiae TIM10 strain growth, BacTiter-Glo luminescence, 24 h; inhibition, % at 10 µM; actives 1.4% (n = 330,000); AID 463195;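 active means inhibition of 40% or more at the single tested concentration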;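 further: wild-type TIM10 isogenic control strain grown at permissive 25 °C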
# NALP3 yeast inh: NALP3 inhibition in yeast; Yeast reconstituted NLRP3/ASC/caspase-1, beta-gal luminescence, 24 h; inhibition, % at 10 µM; actives 0.39% (n = 330,000); AID 2825;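 active means inhibition of 50% or more; inactive means inhibition below 50%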;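 further: plate controls were induced DMSO wells for no effect and uninduced yeast grown without galactose for full effect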
# tim10-1 inh: inhibits growth of tim10-1 mutant yeast; inhibition, % at 20 µM; AID 463190; S. cerevisiae tim10-1 ts strain growth, BacTiter-Glo, 24 h; actives 2.2% (n = 330,000);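 active means inhibition of at least 40%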;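 further: mutant grown at 25 °C; 0% = DMSO wells with yeast and 100% = wells holding no yeast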
# V-ATPase pH: alters yeast V-ATPase proton transport | actives 0.37% (n = 350,000) | S. cerevisiae, pHLuorin cytosolic pH fluorescence | AID 504577 | response, % at 10 µM; in the data active means response mostly above about 7.3%, no sharp cut-off; inactive means mostly below about 5.4%; further: actives read high
# NALP1 yeast inh: NALP1 inhibition; inhibition, % at 10 µM; AID 2071; S. cerevisiae NALP1/ASC/caspase-1 growth, X-gal OD620, 72 h; actives 0.61% (n = 280,000); in the data active means inhibition mostly above about 24%, no sharp cut-off; inactive means mostly below about 32%
# tim10-1 confirm: tim10-1 yeast growth inhibition, confirmed. S. cerevisiae tim10-1 ts strain growth, BacTiter-Glo, 24 h. inhibition, % at 20 µM. AID 463213. actives 56% (n = 7,400). shares compounds with tim10-1 inh;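 active means inhibition of yeast growth at or above a set limit in either of two repeat tests at 20 µM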;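 further: tim10-1 mutant grown at permissive 25 °C to find synthetic lethal compounds; 0% = DMSO yeast wells and 100% = medium wells without yeast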
# The depositor's hits bear a star; / = not tested or not shown. A selection: hits, their analogues and other compounds. The true share with any hit is near 4.2%.
SMILES,tim23-1 inh,TIM10 inh,NALP3 yeast inh,tim10-1 inh,V-ATPase pH,NALP1 yeast inh,tim10-1 confirm
COc1cccc(C(=O)NN2CCOCC2)c1,-7,-11,16,-18,1,/,/
Cc1cc(C)c2c(-n3cccc3)c(C(=O)NNS(=O)(=O)c3ccc(Cl)cc3)sc2n1,40,32,4,43*,2,-5,32*
CC(C)n1ncc2c(C(=O)N3CCN(Cc4ccc(Br)s4)CC3)cc(C3CC3)nc21,39,17,18,21,0,/,/
CCOc1ccccc1Nc1nc(-c2sc(NC(=O)c3ccco3)nc2C)cs1,31,1,17,17,2,-10,/
COc1ccccc1NC(=O)c1ccc(N2CC3CC(C2)c2cccc(=O)n2C3)c(NC(=O)c2ccncc2)c1 (configuration not stated),3,7,3,-11,-3,22,/
COc1ccccc1-c1nn2c(C(F)(F)F)nnc2s1,20,29,0,45*,-1,7,34*
Cc1ccc(-c2nnc(SCC(=O)N3CC(C)CC(C)C3)o2)cc1C (configuration not stated),16,10,37,33,0,14,/
Cc1ccc(-c2cc(-c3ccccc3)no2)c(O)c1,/,/,/,/,2,27,/
FC(F)(F)c1cnc(Nc2ccc(N3CCOCC3)cc2)c(Cl)c1,19,15,4,44*,-2,-8,21
CCOc1ccc(NC(=O)CC2CC(C)(C)OC2=O)cc1 (configuration not stated),6,3,-1,4,6,6,/
O=C(NCc1ccco1)c1ccccc1F,-1,8,8,20,-1,7,/
O=[N+]([O-])C(/C=C(/Cl)[N+](=O)[O-])=C(N1CCCCC1)N1CCCCC1,4,2,31,-2,-1,-8,/
COc1ccc2oc(C(=O)OCC(=O)N3CCC(C)CC3)c(C)c2c1,50,-1,36,7,-2,13,/
O=C(c1ccc(Cl)c([N+](=O)[O-])c1)N(Cc1ccco1)C1CCS(=O)(=O)C1 (configuration not stated),-8,-3,4,-2,0,-1,/
[O-][n+]1c(/C=C/c2ccccc2)ccc2ccccc21,50,23,14,49*,8,14,28
CCCSc1nsc(NC(=O)C(c2ccccc2)c2ccccc2)n1,-15,4,7,-8,1,-12,/
O=C(O)c1cccc(N2C(=O)CSC2=S)c1,10,14,11,13,6,5,/
CC(C)(C)n1nnnc1C(c1cccs1)N1CCCc2ccccc21 (configuration not stated),48,27,-83,43*,-2,1,38*
CC(C)=C(NC(=O)c1ccccc1Br)C(=O)NCCc1nc2ccccc2[nH]1,-4,-13,7,-6,4,/,/
Cc1ccc(NC(=O)c2ccccc2NC(=O)Cc2ccccc2)cc1,32,30,21,44*,-2,38,21
Cc1ccc(CSCCNC(=O)CSCc2ccc([N+](=O)[O-])cc2)cc1,33,14,31,42*,-1,48*,29
C=CCNC(=S)NNC(=O)c1cccn(Cc2ccc(Cl)cc2Cl)c1=O,12,-22,2,47*,0,-19,30
S=c1[nH]nc(-c2ccccc2)n1/N=C/c1ccc(-c2ccccc2Cl)o1,31,25,9,45*,-1,20,22
COc1oc(C(=O)NC2CCCCC2)c(-c2ccc(Cl)cc2)c1S(=O)(=O)c1ccccc1,/,/,/,/,1,/,/
CCOc1ccccc1OCCCC(=O)N(CC)CC(=O)Nc1c(F)cccc1F,7,10,20,15,0,/,/
SMILES,tim23-1 inh,TIM10 inh,NALP3 yeast inh,tim10-1 inh,V-ATPase pH,NALP1 yeast inh,tim10-1 confirm
CC(C)(C)n1nnnc1C(c1cccs1)N1CCCC2(CCCCC2)C1 (configuration not stated),32,22,9,38,2,8,/
C#CCn1c(=NC(=O)c2cc(Cl)sc2Cl)sc2cc(S(N)(=O)=O)ccc21,30,22,16,47*,-7,37,33*
COc1ccc(N2CCN(C(c3ccccc3OC)c3nnnn3Cc3ccco3)CC2)cc1 (configuration not stated),13,4,7,40*,-5,11,22
Cc1ccc(-c2n[nH]c(=S)n2/N=C/c2c(C)nn(-c3ccccc3)c2C)cc1,12,24,18,39,7,21,/
C=CCOc1ccccc1/C=c1\sc2nc(=O)c(C)nn2c1=O,47,30,-4,45*,2,-2,50*
Cn1cc(C=CC(=O)O)c2nccnc21,/,/,/,/,4,/,/
OC[C@@H](O)[C@@H](O)CO,-6,-3,14,-12,1,/,/
CN(C)S(=O)(=O)c1cccc(-c2cn3cc(Cl)ccc3n2)c1,28,21,-79,45*,5,-2,34*
CC1CN(c2ccc([N+](=O)[O-])c(NCCOc3ccc(Cl)cc3)c2)CC(C)N1 (configuration not stated),50,34,29,28,-3,16,/
CCCCN(C)S(=O)(=O)c1cc(Br)cc2c1N(C(=O)C1CC1)CC2,41,32,-4,42*,2,-3,32*
COc1ncccc1C(=O)NC1CCCc2c1cnn2-c1cc(C)cc(C)c1 (configuration not stated),21,21,-72,48*,-1,-6,8
CC(C)(C)NC(=O)NC(=O)CSc1ccc(S(=O)(=O)N2CCCCC2)cn1,28,11,22,37,-1,/,/
CCC(=O)NC(=S)Nc1cccc(NC(=O)c2ccccc2Cl)c1,47,30,-7,45*,1,-7,23
CCCn1nc(NS(C)(=O)=O)c2cc3cccc(C)c3nc21,34,27,19,42*,-2,11,35*
COC(=O)c1cccc(CSc2nc(-c3ccccc3)c(C#N)c(=O)[nH]2)c1,28,18,4,47*,-3,19,8
c1ccc(-c2nnn(C34CC5CC(CC(C5)C3)C4)n2)cc1,22,27,9,47*,-3,8,12
COc1ccc(Nc2nnc(SCC3CCCO3)s2)cc1 (configuration not stated),29,11,-46,46*,-1,-5,14
